Test results published in PubChem BioAssay AID686979 (National Center for Advancing Translational Sciences (NCATS), 2013).
Screen size: about 420,000 compounds; about 50,000 (12%) were called active. Where a call stands in place of a potency, no number is given. About 26% were inconclusive and are not listed. This is one part of a sample in which actives are shown more often than they occur. Calls come from the whole dose curve; as a rule, active = well fitted inhibition curve with a large enough effect; inconclusive = small, poorly fitted or top-dose-only effect; inactive = flat fitted curve, though single readings scatter.
Potency is the fitted concentration of half-maximal effect.

Assay: qHTS for Inhibitors of human tyrosyl-DNA phosphodiesterase 1 (TDP1): qHTS in cells in presence of CPT; note: nearly all actives have a fitted effect of over 55% in size
Details: chicken DT40 Tdp1-/-;hTDP1 cells + 20 nM CPT, ATP luminescence, 48 h; series mostly up to 46.2 µM
Procedure, shortened: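 Chicken DT40 Tdp1-/- cells complemented with human TDP1, 400 cells/well, exposed to compounds plus 20 nM camptothecin for at least 48 h at 37 C; viability read as ATP content by CellTiter-Glo luminescence.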
For `CC1(C)CCCC2=C1CC1C(=O)N(c3ccccc3)C(=O)C1C2` (stereo not drawn), the Potency was “inactive”.
With `NC(=O)CC[C@@H]1NC(=O)[C@@H]2CCCN2C(=O)c2cc([N+](=O)[O-])cc(F)c2NCCC[C@@H](C(N)=O)NC1=O` the Potency was “inactive”.
With `COc1ccnc(Oc2ccccc2)c1-c1ncn[nH]1` the Potency was “inactive”.
For `COc1ccc2c(c1)c(C(=O)N/N=C/c1cccs1)c(C)n2C`, the Potency was 9.2 µM (active).
With `CSCCC(NC(=O)c1ccco1)C(=O)NCCc1ccc(F)cc1` (stereo not drawn) the Potency was “inactive”.
For `Cc1cccc(NC(=O)c2ccc(S(=O)(=O)N(C)CC3CCCO3)cc2)c1C` (stereo not drawn), the Potency was “inactive”.
With `CCC(=O)Nc1ccc(C(=O)CSc2nnc(CNc3ccc(Cl)cc3)o2)cc1OC` the Potency was 20.6 µM (active).
With `Cc1cc(NC(=O)CCS(=O)(=O)c2ccc(F)cc2)no1` the Potency was “inactive”.
For `Cc1ccc(Nc2c(-c3ccc(Cl)cc3)nc3sccn23)c(C)c1`, the Potency was “inactive”.
For `CC1(C)CCSC(/C=C/c2ccccc2)=N1`, the Potency was 4.61 µM (active).
In the case of `CCOC(=O)N1CCC(Nc2c(NCCCN3CCN(CC)CC3)c(=O)c2=O)CC1`, the Potency is reported as “inactive”.
For `Cc1cc(C)cc(OCC(=O)Nc2cc(NC(=O)COc3cc(C)cc(C)c3)cc(C(=O)O)c2)c1`, the Potency was “inactive”.
In the case of `CCc1ccc(CNCc2c(C(=O)O)n(Cc3ccc(F)cc3Cl)c3cc(OC)ccc23)cc1`, the Potency is reported as 11.6 µM (active).
For `CNc1ccc(-c2nc(-c3ccccc3C)no2)cc1[N+](=O)[O-]`, the Potency was “inactive”.
In the case of `CCOC(=O)c1c(NC(=O)CSc2nnc(C)c(=O)[nH]2)sc2c1CCC2`, the Potency is reported as “inactive”.
In the case of `Cc1csc2nc(O)c(C(=O)NCCN3CCOCC3)c(=O)n12`, the Potency is reported as “inactive”.
For `O=C(Nc1cccc(Cl)c1N1CCOCC1)c1cccnc1`, the Potency was “inactive”.
For `COc1ccc(C2(C)NC(=O)N(CC(=O)c3ccc4c(c3)OCO4)C2=O)cc1` (stereo not drawn), the Potency was “inactive”.
With `CCOCCCN1C(=O)CN(C2CCCCC2)C(=O)C1c1ccc(OCC)c(OC)c1` (stereo not drawn) the Potency was “inactive”.
For `O=[N+]([O-])c1ccc(S(=O)(=O)Nc2cccc(-c3ccc(N4CCCC4)nn3)c2)cc1`, the Potency was “inactive”.
For `CC1O[C@H](OC2C(COC3OC(CO)C(O)[C@H](O)C3O)OC(OC3CC[C@]4(C)C(CC[C@@]5(C)[C@@H]4C=C[C@]46OC[C@@]7(CCC(C)(C)C[C@H]74)C(O)C[C@@]56C)C3(C)C)C(O)C2O)C(O)C(O)C1O` (stereo partly drawn), the Potency was “inactive”.
For `COC(=O)C1C(=O)NCC1c1ccc(OC)cc1` (stereo not drawn), the Potency was “inactive”.
With `CCOC(=O)c1cnc2c(C)cc(C)cc2c1Nc1ccc(N2CCOCC2)cc1` the Potency was 25.9 µM (active).
With `Cc1ccc(/C=N/NC(=O)CNC(=O)COc2ccccc2)o1` the Potency was “inactive”.
In the case of `CNC(=O)N1c2ccccc2C=Cc2ccccc21`, the Potency is reported as “inactive”.
In the case of `CC(Oc1ccc(F)cc1)C(=O)N1CCN(c2ncccn2)CC1` (stereo not drawn), the Potency is reported as “inactive”.
With `Cc1ccc(F)cc1S(=O)(=O)Nc1cccc(C(=O)N2CCCC(C(N)=O)C2)c1` (stereo not drawn) the Potency was “inactive”.
For `COc1cccc(-c2sc3ccc(OC)cc3c2-c2ccc(OCCN3CCCCC3)cc2)c1`, the Potency was 18.4 µM (active).
In the case of `CCc1ccccc1NC(=O)/C(=C/c1ccccc1)c1ccccc1`, the Potency is reported as 20.6 µM (active).
With `Cc1ccnc(SCC(N)=O)n1` the Potency was “inactive”.
With `Cc1cc(C)cc(NC(=O)CSc2nc3nccnc3c(=O)n2CCc2c[nH]c3ccccc23)c1` the Potency was 14.6 µM (active).
In the case of `COc1cc(CNC2CCCC2)c(Br)cc1OCc1ccccc1`, the Potency is reported as 20.6 µM (active).
With `Cc1cccc(NC(=O)N2CCN(C)c3ncccc32)c1C` the Potency was “inactive”.
With `COc1cc(/C=N/NC(=S)Nc2cccnc2)cc(OC)c1O` the Potency was “inactive”.
With `CCN(CC)CCNC(=O)CN1N=C(c2ccc(OC)cc2)CCC1=O` the Potency was “inactive”.
With `CCCN(CC(=O)Nc1ccccc1C)C(=O)c1cc(=O)[nH]c2ccccc12` the Potency was “inactive”.
With `CC(C)(C)S(=O)(=O)c1ccccc1-c1noc(-c2ccccc2)c1C(N)=O` the Potency was “inactive”.
For `COc1ccc(NC(=O)COC(=O)Cn2c(C)nc3ccccc32)cc1OC`, the Potency was “inactive”.
For `O=C1CC(c2cccc(Cl)c2)CC(O)=C1C=Nc1ccccc1` (stereo not drawn), the Potency was “inactive”.
With `COC(=O)c1c(C(=O)OC)c2n(c1C)CCS2` the Potency was “inactive”.
For `CN(Cc1ccccc1)C(=O)COC(=O)c1ccccc1Nc1ccccc1`, the Potency was “inactive”.
In the case of `COc1ccc(CCNC(=O)CSc2nc3[nH]ncc3c(=O)n2-c2cccc(C(F)(F)F)c2)cc1OC`, the Potency is reported as “inactive”.
With `COc1cc(C(=O)OCC(=O)N(CC(C)C)C2CCS(=O)(=O)C2)ccc1OCC(C)C` (stereo not drawn) the Potency was “inactive”.
For `CCCn1c(SCC(N)=O)nnc1C(C)C`, the Potency was “inactive”.
For `C=CCOc1cccc(C2NC(=O)c3ccccc3O2)c1` (stereo not drawn), the Potency was “inactive”.
With `COc1ccc(NC(=O)CCNC(=O)Cn2cnc3sc4c(c3c2=O)CCCC4)cc1OC` the Potency was “inactive”.
With `COc1cc(OC)c(NC(=O)c2cnc(N3CCCC3)nc2C)cc1Cl` the Potency was “inactive”.
In the case of `Cn1c(=O)c2c(nc(N/N=C/c3cccs3)n2Cc2ccc(Br)cc2)n(C)c1=O`, the Potency is reported as 20.6 µM (active).
For `Cc1cc(C)cc(CN2CCc3nnc(C(NS(C)(=O)=O)C(C)C)n3CC2)c1` (stereo not drawn), the Potency was “inactive”.
In the case of `CCOc1nc(NCCN2CCOCC2)nc(Nc2ccc(C)cc2)n1`, the Potency is reported as “inactive”.
For `Cn1c(N)c(C(=O)COC(=O)C23CC4CC(CC(C4)C2)C3)c(=O)n(C)c1=O`, the Potency was “inactive”.
With `COCc1cc(C)n(CC(=O)NCC2CCCO2)c(=O)c1C#N` (stereo not drawn) the Potency was “inactive”.
For `CCOc1ccc(OCC)c(-c2c(=O)n(OCc3ccc(Cl)cc3)c3ccccc3[n+]2[O-])c1`, the Potency was 7.31 µM (active).
For `COc1ccc([N+](=O)[O-])cc1N(CC(=O)Nc1ccccc1C(=O)N1CCOCC1)S(C)(=O)=O`, the Potency was “inactive”.
With `CCOC(=O)c1cccc(NC(=O)CCc2c(C)nc3ncnn3c2C)c1` the Potency was “inactive”.
For `Cc1ccc(OCC(=O)Oc2ccccc2[N+](=O)[O-])cc1`, the Potency was “inactive”.
With `O=CNc1cc(-c2ccc(C(=O)N3CCOCC3)cc2)cn2c(-c3ccc(F)cc3)cnc12` the Potency was 20.6 µM (active).
With `O=C1[C@H]2[C@@H](c3ccc(C(F)(F)F)cc3)N[C@]3(CCCN(Cc4ccc(Cl)cc4)C3=O)[C@H]2C(=O)N1Cc1ccccc1` the Potency was 16.4 µM (active).
In the case of `COc1ccc(C2c3c(C)nn(-c4ccccc4)c3NC(=O)N2c2ccccc2)cc1` (stereo not drawn), the Potency is reported as “inactive”.
For `O=C(NC1(C(F)(F)F)NC(=O)N(C2CCCCC2)C1=O)c1ccco1` (stereo not drawn), the Potency was “inactive”.
In the case of `COc1ccc(C(=O)CSc2nc(C)cc(C)n2)cc1[N+](=O)[O-]`, the Potency is reported as “inactive”.
With `O=C1CCC(C(=O)Nc2ccc(OC(F)F)cc2)N1` (stereo not drawn) the Potency was “inactive”.
In the case of `CCn1cc(C(=O)N2CC(C)CC(C)C2)c(=O)c2cc(S(=O)(=O)N3CCCC3)ccc21` (stereo not drawn), the Potency is reported as “inactive”.
For `Cc1ccc2oc(C(=O)Nc3ccc(S(=O)(=O)N4CCCCCC4)cc3)cc(=O)c2c1`, the Potency was “inactive”.
With `CC(=O)N/C(=N/c1nc(C)cc(C)n1)Nc1ccc(F)cc1F` the Potency was “inactive”.
For `O=C(Nc1nc2ccc(F)cc2s1)c1nc(SCc2ccccc2F)ncc1Cl`, the Potency was “inactive”.
For `Cc1cc(C)cc(NC(=O)CSc2nc(=O)n(CCN3CCOCC3)c3c2CCC3)c1`, the Potency was “inactive”.
In the case of `CCCOc1ccc(Cc2c(O)nc(N)[nH]c2=O)cc1C`, the Potency is reported as “inactive”.
For `CC(C)Nc1nnc(SCC(=O)/C=C2\N(C)c3ccccc3C2(C)C)s1`, the Potency was 16.4 µM (active).
For `CN(C)c1ccc(CNC(=O)CN2C(=O)COc3ccc(S(=O)(=O)N4CCCC4)cc32)cc1`, the Potency was “inactive”.
For `O=C(C1=C[C@H](c2coc3ccccc3c2=O)C[C@H](OCc2ccc(CO)cc2)O1)N1CCOCC1`, the Potency was “inactive”.
For `Cc1cccc(C)c1NC1=NC(=S)N(c2ccc(N(C)C)cc2)C1(C)C`, the Potency was “inactive”.
With `Cc1ccc(C)c(S(=O)(=O)N2CCN(C(=O)Nc3ccccc3)CC2)c1` the Potency was “inactive”.
In the case of `CCCc1[nH]nc2c1C(c1ccc(OC(=O)c3ccco3)cc1)C(C#N)=C(N)O2` (stereo not drawn), the Potency is reported as “inactive”.
For `O=C1CC(Sc2ncn[nH]2)C(=O)N1c1ccccc1` (stereo not drawn), the Potency was 8.2 µM (active).
With `Cc1n[nH]c(=O)c2c(NC(=O)CSc3cc(Cl)ccc3Cl)oc(C)c12` the Potency was “inactive”.
In the case of `COc1ccc(-c2cc(C(F)(F)F)n3nc(-c4ccccc4)cc3n2)cc1OC`, the Potency is reported as 10.3 µM (active).
With `Cc1ccnc(NC(=O)c2ccoc2C)c1` the Potency was “inactive”.
In the case of `Cc1ccc(NC(=O)CN2CCc3ccccc3C2)cc1`, the Potency is reported as “inactive”.
With `Cc1ccc(C(=O)NCCNC(=O)c2cnccn2)cc1` the Potency was “inactive”.
For `COc1cc2ccccc2cc1C(=O)Nc1ccc(NC(=O)c2cccs2)cc1`, the Potency was 20.6 µM (active).
For `C[C@@H](NC(=O)[C@@H]1Cc2ccccc2CN1)C(=O)NC1CCCC1`, the Potency was “inactive”.
For `O=C(CSc1nc(C2CC2)nc2ccccc12)Nc1cccc(O)c1`, the Potency was “inactive”.
With `Cc1cc(NC(=O)COc2ccccc2C#N)no1` the Potency was “inactive”.
In the case of `CCOC(=O)/C=C/C(=O)OCC(=O)NC(c1ccccc1)c1ccccc1`, the Potency is reported as 5.8 µM (active).
For `COc1ccc(/C=C(\NC(=O)c2ccc(OCC(C)C)cc2)C(=O)OCc2ccco2)cc1`, the Potency was 20.6 µM (active).
With `CC(=O)N(C)c1ccc(NC(=O)Nc2cccc3ccccc23)cc1` the Potency was “inactive”.
With `Cc1ccc2nc(COc3cccc(NC(=O)c4cccc(Cl)c4)c3)cc(=O)n2c1` the Potency was “inactive”.
For `Cc1cc(N2CCN(c3cccc(C(F)(F)F)c3)CC2)n2nc(-c3ccccc3)nc2n1`, the Potency was “inactive”.
For `COc1cc(C(=O)N/C(=C\c2cn(C)c3ccccc23)C(=O)N2CCOCC2)cc(OC)c1OC`, the Potency was “inactive”.
With `CCOc1ccc(CCNC(=O)c2ccc3c(c2)sc2nc(-c4ccc(F)cc4)cn23)cc1OCC` the Potency was 7.31 µM (active).
With `COc1cc(C=O)c(Br)cc1OCC(=O)NCc1ccccc1` the Potency was “inactive”.
With `O=[N+]([O-])c1cccc(C=NN=Cc2ccccc2O)c1` the Potency was “inactive”.
With `NS(=O)(=O)c1ccc(NC(=O)CSc2nnc3c(n2)[nH]c2ccccc23)cc1` the Potency was “inactive”.
For `O=S1(=O)CCOC[C@H](Cc2ccccc2)N1Cc1ccccc1Br`, the Potency was “inactive”.
With `CCc1c(C)c2ccc(OC3CCCCC3=O)cc2oc1=O` (stereo not drawn) the Potency was “inactive”.
In the case of `O=C(NC1CCCC1)C(c1ccco1)N(C(=O)c1csnn1)c1ccccc1` (stereo not drawn), the Potency is reported as “inactive”.
In the case of `CCc1c(C)sc(NC(=O)C2c3ccccc3Oc3ccccc32)c1C(=O)OC(C)C`, the Potency is reported as “inactive”.
With `CC(NC(=O)Cn1cc(C(F)(F)F)cc(Cl)c1=O)c1ccccc1` (stereo not drawn) the Potency was “inactive”.
With `CSc1nnc(NC(=O)c2nc(S(=O)(=O)Cc3ccc(C)cc3)ncc2Cl)s1` the Potency was 6.51 µM (active).
With `CCOC(=O)c1cnc(-n2nc(C)cc2C)nc1-n1nc(C)cc1C` the Potency was “inactive”.
In the case of `CCOc1c(OC)cc(C2C(C#N)=C(N)Oc3n[nH]c(-c4ccncc4)c32)cc1OC` (stereo not drawn), the Potency is reported as “inactive”.
In the case of `Cc1ccc(C)c(S(=O)(=O)Nc2cccc(-n3cnnn3)c2)c1`, the Potency is reported as “inactive”.
